In PubChem BioAssay (NCI):
About 83,000 compounds went through this panel and 20% of them were active in at least one assay; those are over-represented in the sample as a whole.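 Cell lines were cultured in 96-well plates, exposed to a single compound concentration, and assessed for percent growth 48 hours later.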 A number with no mark means an inactive call. Activity calls are given as the source filed them.

test system: NCI/ADR-RES ovarian; test: NCI-60 one-dose screen, 48 h (100 = growth as untreated, 0 = no growth, -100 = all killed); details: 10 µM unless noted
Experimental: Growth inhibition of the NCI/ADR-RES human […] tumor cell line is measured as a screen for anti-cancer activity. Cells are grown in 96 well plates and exposed to the test compound for 48 hours. Compounds are tested at a single concentration, which is 10^-5 M for most compounds. The reported endpoint is percent growth (GI% or GIPRCNT), where numbers from 0 - 100% represent growth inhibition, and numbers from -100% - 0 represent cell death. For example, a value of 40 represents 60% growth inhibition. A value of 0 means no net growth occurred over the course of the experiment. A value of -40 indicates 40% of cells at the beginning of the experiment died by the end of the experiment. A value of -100 means all cells are dead at the end of the experiment.
NCI-60 Human Tumor Cell Lines Screen was performed using the standard one-dose NCI protocol, which is described in more detail at https://dtp.cancer.gov/discovery_development/nci-60/default.htm.
Compounds with GIPRCNT values below 10 were considered active. Activity score was based on GIPRCNT using the following formula: […]
Score is 0 for GIPRCNT values of 100 or above, 50 for GIPRCNT values of 0, and 100 for GIPRCNT values of -100.

SMILES | growth
S=c1nc(-c2ccccn2)c(-c2ccccn2)n[nH]1 | 102%
COc1ccc(C)cc1NC(=O)SC(C)C | 103% [100 µM]
CC1CCC(C)(C)c2ccccc21 (stereo not given) | 101%
CC(=O)c1cc(O)ccc1O | 92.8%
Cc1[nH]n(-c2ccccc2)c(=O)c1C=NC(=S)C(N)=S | 101%
CC(C)C1CCC(C)C(O)C1 (stereo not given) | 103%
Cc1cc(Cl)cc(Cc2cc(Cl)cc(C)c2O)c1O | -10.7% (active)
CS(=O)(=O)c1ccc(/C=C\C(=O)O)cc1 | 104%
Cc1cc(CC(=O)NCCO)n(CCO)c(=O)c1 | 106%
Cc1ccc2nc(-c3ccc(N=Cc4ccccc4O)cc3)sc2c1 | 77.7%
C=C1SC(=Nc2c(C)cccc2C)N(c2nc(Cl)nc(Cl)n2)C12CCCCC2 | 105%
O=C(O)Cc1cccc2ccccc12 | 100%
CCCC(=O)c1cccs1 | 101%
CCOc1ccc(C(=O)O)cc1 | 105%
S=C=Nc1ccc2ccccc2c1 | 102%
CC(C)Sc1ncnc2nc[nH]c12 | 102%
Cc1ccc(NCN2C(=O)c3ccccc3C2=O)c(C)n1 | 106%
C/C(O)=C(/C=N/C(=S)Nc1ccccc1)C(=O)Nc1ccccc1C | 103%
Cc1onc(-c2ccccc2Cl)c1C(=O)Cl | 105%
CC(c1ccccc1)N1C(=O)CSC1=S (stereo not given) | -62.5% (active)

SMILES | growth
NNc1ncccn1 | 104%
CN(C)Cc1ccccn1 | 103%
O=C1C=CC(=O)C2=C1CCCC2 | 94.8%
Oc1ccc(N=Cc2ccc(OCc3ccccc3)cc2)cc1 | 95.6%
CCOC(=O)CSCCC#N | 100%
Cc1ccc(N2C(=O)c3cccc4c(N)c(S(=O)(=O)O)cc(c34)C2=O)cc1 | 103%
c1ccc(Nc2ccccn2)nc1 | 112%
Nc1ccn(C2OC(CO)C(O)C2F)c(=O)n1 (stereo not given) | 73.2%
CCOC(=N)CC(=O)Nc1cccc(C)c1Cl | 97.7%
O=[N+]([O-])c1ccc(-c2nc(N(CCO)CCO)c3ccccc3n2)o1 | 5.04% (active)
OCC1OC(n2ccc3c2ncn2ncnc32)C(O)C1O (stereo not given) | 23.1%
CC(CO)(CO)C(=O)O | 103%
CCC(C)C1CCC(O)CC1 (stereo not given) | 103%
NC(=S)N/N=C/c1ccc(OC(=O)COc2ccc(Cl)cc2)cn1 | 27.9%
CCC12OC(COc3ccccc3)CN1CCN2c1ccccc1 (stereo not given) | 100% [100 µM]
COC(=O)c1ccccc1C(=O)c1c(C)cc(C)cc1C | 102%
Nc1ncc([N+](=O)[O-])cn1 | 105%
Cc1ccc2nc(N)nnc2c1 | 96%
ClCC(Cl)C1CCC(Cl)C(Cl)C1 (stereo not given) | 104%
CCOc1ccc(NC(=S)N2CCC(CCCC3CCN(C(=S)Nc4ccc(OCC)cc4)CC3)CC2)cc1 | 94%
